# Measured values published in paper PMC5540273 (PLoS ONE, 2017).
# Key:
# Conditions in all cases: concentration: 1 μM, replicates: in singlicate; n = 1
# TESK1 = tested on: TESK1
# TGFBR1 = tested on: TGFBR1
# TGFBR2 = tested on: TGFBR2
# TIE1 = tested on: TIE1
# TIE2 = tested on: T1, TIE2
# T1 construct: gene TEK
# TLK1 = tested on: TLK1
# TLK2 = tested on: TLK2
# TNIK = tested on: TNIK
# TNK1 = tested on: TNK1
# TNK2 = tested on: TNK2
# 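Also: KINOMEscan kinase panel screen.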
Compound,%Inh (TESK1),%Inh (TGFBR1),%Inh (TGFBR2),%Inh (TIE1),%Inh (TIE2),%Inh (TLK1),%Inh (TLK2),%Inh (TNIK),%Inh (TNK1),%Inh (TNK2)
COc1cc(Nc2nccc(-c3c(-c4cccc(NC(=O)c5c(F)cccc5F)c4)nn4ncccc34)n2)cc(OC)c1OC [GSK327238],51%,1%,11%,90.6%,96.9%,42%,12%,80%,100%,69%
Cn1cc(-c2ccc3c(c2)CCN3C(=O)Cc2cccc(Cl)c2)c2c(N)ncnc21 [GSK2606590],52%,0%,0%,92.3%,45%,0%,0%,7%,11%,0%
FC(F)(F)c1ccc(/C=C/c2cncnc2Nc2ccc3[nH]c(Cc4ccccc4)nc3c2)cc1 [GW709199],2%,28%,0%,0%,15%,0%,0%,0%,0%,0%
Cc1ccc(F)c(C(=O)Nc2cccc(-c3nn4ccccc4c3-c3ccnc(Nc4cccc(F)c4)n3)c2)c1F [GSK361061],28%,43%,21%,55%,27%,8%,0%,29%,88%,43%
CCS(=O)(=O)c1ccc(OC)c(Nc2nccc(-c3c(-c4cccc(NC(=O)c5c(F)cccc5F)c4)nn4ncccc34)n2)c1 [GSK326180],2%,22%,0%,47%,37%,3%,0%,0%,85%,48%
Nc1n[nH]c2cnc(-c3ccccc3)cc12 [SB-642124],22%,27%,58%,100%,0%,25%,0%,39%,0%,38%
Nc1ncnc2c1nc(-c1ccccc1)n2-c1ccccc1 [SKF-97293],19%,9%,4%,9%,11%,0%,19%,0%,8%,0%
c1ccc(-c2n[nH]cc2Nc2ccnc3ccccc23)nc1 [GW694077],11%,5%,56%,0%,0%,0%,0%,42%,0%,1%
COC(=O)Nc1nc2cc(Oc3ccc(NC(=O)Nc4cc(C(F)(F)F)ccc4F)cn3)ccc2[nH]1.Cl.Cl [GW681170],10%,0%,0%,93.1%,98.6%,11%,0%,0%,0%,0%
O=c1[nH]cc(-c2ccc(N3CCOCC3)cc2)c2sc(-c3cn[nH]c3)cc12 [GSK2276055],55%,0%,0%,0%,0%,25%,19%,10%,0%,0%
Cl.c1ccc(-c2ccc3c(Nc4ccc5[nH]ncc5c4)ccnc3c2)nc1 [GW440137],63%,31%,50%,1%,0%,15%,5%,18%,2%,8%
O=C(Nc1cccc(-c2nn3ccccc3c2-c2ccnc(Nc3cccc(C(F)(F)F)c3)n2)c1)c1c(F)cccc1F [GSK292658],0%,6%,0%,31%,0%,0%,0%,0%,75%,22%
Cc1ccc(C(=O)N2CC[C@@H](O)C2)cc1-n1c(C)cc(OCc2ccc(F)cc2F)c(Br)c1=O,0%,16%,0%,0%,20%,13%,0%,0%,0%,0%
CCc1ccc(-c2ccc3c(c2)-c2c(cnn2C)S(=O)(=O)N3C)cc1,3%,0%,2%,33%,0%,0%,0%,8%,0%,0%
COCCOCCOc1cc2ncc3c4ccc(C#N)cc4[nH]c3c2cc1OC,18%,0%,0%,0%,0%,0%,0%,87%,0%,9%
Cl.Cl.NCC(NCc1ccc(-c2ccnc3[nH]ccc23)s1)c1ccccc1 (stereo not shown) [GSK1321565],18%,15%,0%,9%,0%,0%,0%,0%,0%,0%
